DAX1 inh-1: inhibitors of human orphan nuclear receptor DAX1 (NR0B1) | HEK293 Gal4-DAX1 luciferase reporter, luminescence | inhibition, % at 6.75 µM | hit rate 0.99% among 340,000 | AID 504766;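 active = inhibition above the mean over all tested compounds plus 3 SD, cut at about 4.2% in these data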;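 note: inhibition shows as a rise in luminescence from relieved DAX1 repression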
ssDAF12 agonist: activators of S. stercoralis DAF-12 nuclear receptor | activation, % at 6.8 µM | AID 652126 | hit rate 1% among 370,000 | HEK293 ssDAF-12/GRIP1 lit1-tk-luc reporter, luminescence; % of 3 µM dafachronic acid response;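 active = activation above the mean over all tested compounds plus 3 SD, cut at about 0.9% in these data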
hcDAF12 agonist: H. contortus DAF-12 activation, primary screen. HEK293 hcDAF-12 lit1-tk-luc reporter, luminescence; 0% DMSO, 100% Δ7-dafachronic acid. activation, % at 6.8 µM. hit rate 1.4% among 370,000. AID 652067;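 active = activation above the mean of all tested compounds plus 3 SD, cut at about 5.5% in these data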
DAX1 inh-2: blocks DAX1 repression of SF-1 activated StAR promoter | HEK293T StAR-luciferase reporter, SF-1/DAX-1 repression relief | inhibition, % at 6.8 µM | hit rate 1.1% among 370,000 | AID 652010;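 active = inhibition above the mean over all tested compounds plus 3 SD, cut at about 3.6% in these data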;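 note: higher inhibition means more luminescence from relief of DAX-1 repression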
SMARCA2 act: SMARCA2 function activation, primary screen | MG213 cells, MMTV-luciferase reporter, dexamethasone, overnight | activation, % at 9.1 µM | hit rate 1% among 370,000 | AID 652017; in the data active = activation above about 7.8%
hgDAF12 agonist: agonists of H. glycines DAF-12 nuclear receptor | HEK293 GAL4-hgDAF12 UAS-luciferase reporter, agonist luminescence; normalized to butyrate control | activation, % at 6.8 µM | hit rate 1.8% among 370,000 | AID 687014;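 active = activation above a cutoff set at the mean of all screened compounds plus 3 SD, cut at about 10% in these data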
hgDAF12 conf: hgDAF-12 agonism, confirmation assay; HEK293 GAL4-hgDAF12 luciferase reporter, agonist mode; percent of butyrate response; hit rate 80% among 3,300; activation, % at 6.8 µM; shares compounds with hgDAF12 agonist;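 active = mean activation over triplicate wells above the hit cutoff derived from the earlier primary screen, cut at about 11% in these data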
LXR ag 2: LXR-beta agonism as DAF-12 counter-screen; shares compounds with hgDAF12 agonist; HEK293 Gal4-LXR luciferase reporter, 24 h; activation, % at 6.8 µM; 3,300 tested, under 10 active;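 active = mean activation of the triplicate above a set limit carried over from the primary screen, none filed active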
Target sequence (P55055 whole entry, looked up, the tested form may be a part): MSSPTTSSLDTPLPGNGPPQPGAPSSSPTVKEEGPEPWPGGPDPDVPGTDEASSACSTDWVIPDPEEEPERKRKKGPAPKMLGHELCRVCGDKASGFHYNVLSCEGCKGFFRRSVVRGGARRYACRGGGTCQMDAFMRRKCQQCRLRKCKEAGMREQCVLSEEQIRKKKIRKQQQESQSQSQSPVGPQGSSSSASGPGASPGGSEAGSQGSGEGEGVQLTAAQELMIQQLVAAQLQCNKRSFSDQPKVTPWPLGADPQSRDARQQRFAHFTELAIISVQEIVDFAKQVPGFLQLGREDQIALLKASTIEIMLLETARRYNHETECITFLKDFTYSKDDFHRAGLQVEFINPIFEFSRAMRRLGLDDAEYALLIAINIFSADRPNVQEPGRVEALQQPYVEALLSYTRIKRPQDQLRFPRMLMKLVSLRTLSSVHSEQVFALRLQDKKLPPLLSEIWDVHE
Large screens that a line does not name were inactive (follow-up assays come after a bar, where shown). Only some compounds are listed: those with a hit (about 4.8% of all), similar ones and a draw of the others.

COc1ccccc1/C=C/CN1CCSCC1	hgDAF12 agonist 16 | hgDAF12 conf inactive | LXR ag 2 inactive
Cc1ccsc1/C=N/NC(=O)c1cccs1	hgDAF12 agonist 15 | hgDAF12 conf inactive | LXR ag 2 inactive
O=C(CCN1CCC(c2ccccc2)C1)c1cccs1 (stereo unspecified)	none
Nc1cc2nc[nH]c2cc1N	hcDAF12 agonist 6.1, hgDAF12 agonist 14.8 | hgDAF12 conf inactive | LXR ag 2 inactive
N=C1/C(=C\c2ccc(OC(=O)c3ccccc3)cc2)C(=O)N=C2SC(N3CCOCC3)=NN12	none
Cc1nc2sc(C(=O)NCc3ccncc3)c(N)c2c(C)c1Cl	none (no result: DAX1 inh-1)
O=S(=O)(c1ccc(N=C2NN=C(c3cc(F)ccc3F)CS2)cc1)N1CCOCC1	none (no result: DAX1 inh-1)
Cc1ccccc1NC(=O)OC1CC2CC1[C@H]1CCCCN1[C@H]2Cc1ccccc1 (stereo partly specified)	none (no result: DAX1 inh-1)
Nn1c(SCC(=O)Nc2cccc3ccccc23)nnc1-c1cc(-c2ccccc2)n[nH]1	none (no result: DAX1 inh-1)
CCOc1ccc(-n2nc3ccc(N)cc3n2)cc1	none
COc1ccccc1Nc1ccc(C(=O)NC2CCCCC2)cn1	none
CCOC(=O)[C@]12CCCC=C1N(CCCOC)C(=O)[C@@H]2CC(=O)NCc1ccccc1	none (no result: DAX1 inh-1)
C[C@H](O)[C@@H]1CN2CCc3c([nH]c4c(-c5ccccc5)cccc34)[C@@H]2C[C@@H]1N(C)C(=O)NC1CCCCC1	none (no result: DAX1 inh-1)
COC(=O)C1C(=O)c2c([nH]c(C(=O)OC3CCCCC3)c2C)CC1C (stereo unspecified)	DAX1 inh-1 5.3, hgDAF12 agonist 15 | hgDAF12 conf 12 | LXR ag 2 inactive
Cc1nn(-c2ccc(F)cc2)c(Cl)c1/C=N/NC(=O)c1cccs1	hgDAF12 agonist 15 | hgDAF12 conf inactive | LXR ag 2 inactive
N#C/C(=C\c1ccc(OCc2cccc(C(=O)O)c2)cc1)C(=O)NCc1ccco1	DAX1 inh-2 3.8, hgDAF12 agonist 15 | hgDAF12 conf 18 | LXR ag 2 inactive
COCCNC(=O)c1noc2c1CCc1cc(OC)ccc1-2	hgDAF12 agonist 14 | hgDAF12 conf 12 | LXR ag 2 inactive
Clc1ccccc1Cn1ccc2ccc(-c3ccc4ccn(Cc5ccccc5Cl)c4c3)cc21	none (no result: DAX1 inh-1)
Nc1[nH]c(C(=O)c2ccccc2)c(-c2ccc(Cl)cc2Cl)c1C(=O)NCCC1=CCCCC1	none (no result: DAX1 inh-1, DAX1 inh-2, SMARCA2 act)
COc1cccc(C(=O)Nc2ccc(C(F)(F)F)n(C)c2=O)c1	hcDAF12 agonist 6.3, hgDAF12 agonist 18 | hgDAF12 conf 14 | LXR ag 2 inactive
CSc1ccccc1OCc1cc(C(=O)N2CCN(C)C(c3ccccc3)C2)no1 (stereo unspecified)	none
O=c1c2ccccc2nc(-c2ccco2)n1Cc1ccccc1	hgDAF12 agonist 14 | hgDAF12 conf 12 | LXR ag 2 inactive
CN(C)S(=O)(=O)c1cccc(C(=O)N=C2N=C3C=CC(Cl)=CN3Cc3ccccc32)c1	hgDAF12 agonist 16 | hgDAF12 conf inactive | LXR ag 2 inactive
Cc1ccc(Nc2nc(C)cs2)cc1	hgDAF12 agonist 16 | hgDAF12 conf 14 | LXR ag 2 inactive
CC(/C=C/c1ccccc1)=N/O	none
Cc1ccc(-n2c(SCC(N)=O)nnc2-c2ccco2)cc1	none
C(=N\NC1=Nc2cccc3cccc1c23)/c1cccnc1	hgDAF12 agonist 16 | hgDAF12 conf 11 | LXR ag 2 inactive
CNc1ccccc1-c1nc2ccccc2n(C)c1=O	none
COCCNC(=O)CCC(=O)NNc1nc2ccccc2c2nc(C)nn12	none
CCCN(CCC)CC(O)Cn1cc(/C=C/C(=O)c2cccs2)c2ccccc21 (stereo unspecified)	hgDAF12 agonist 26.5 | hgDAF12 conf inactive | LXR ag 2 inactive
CN(CC(=O)N1CCc2ccccc21)S(=O)(=O)c1cccs1	hgDAF12 agonist 13 | hgDAF12 conf 12 | LXR ag 2 inactive
C/C(=C\c1ccccc1)C(=O)Nc1nc2ccc([N+](=O)[O-])cc2s1	none
